Results taken from publication PMC3218832.

Each sequence was assayed against RELA (p65) subunit of heterodimer;p52 subunit (Homo sapiens;Homo sapiens, UniProt Q04206;Q00653 1-307;4-332) (assay: protein binding microarray; high values mean tight binding). Settings: dsDNA, one strand shown.
With CAAGGAGCCCC the binding signal was -0.176 z-score. CGGTAGCCCCT gave a binding signal of 0.598 z-score. CAGTAAATCCT gave a binding signal of -0.822 z-score. Work on AGGTTCGCCCT yielded a binding signal of -0.838 z-score. Sequence GAGAGATTCCC has a binding signal of 0.545 z-score. Work on GAGGGCCTCCT yielded a binding signal of -0.776 z-score. Work on CAGAAGGCCCC yielded a binding signal of -0.223 z-score. AAAAATCCCCT gave a binding signal of 2.84 z-score. With AAATTGTCCCT the binding signal was 1.26 z-score. With AGAAACTTCCC the binding signal was 0.818 z-score. For AGGAGAACCCT, the binding signal was -0.729 z-score. GAATTTGTCCC was tested, and the binding signal was 0.944 z-score. AAGATGCCCCC showed a binding signal of 0.788 z-score. With GAAGGCATCCT the binding signal was -1.21 z-score. Sequence CAGATAGCCCT has a binding signal of -0.763 z-score. Sequence GAAGGCGTCCC has a binding signal of -0.134 z-score. GGGTTACTCCC was tested, and the binding signal was 0.789 z-score. GAGAAGCCCCT gave a binding signal of 1.14 z-score. GGAAGAGCCCT showed a binding signal of -0.503 z-score. For GGAGGAGTCCC, the binding signal was 0.831 z-score. In the case of CGATTAATCCC, the binding signal is reported as -0.137 z-score. AAGGTATTCCT gave a binding signal of -0.138 z-score. In the case of CAAGGTATCCC, the binding signal is reported as -0.575 z-score. AAGAATCCCCC showed a binding signal of 2.16 z-score. GAATAACTCCT gave a binding signal of -0.946 z-score. CGAGAATCCCT was tested, and the binding signal was 0.284 z-score. For AAGGTCCCCCC, the binding signal was 1.1 z-score. Work on GAAGGCCCCCC yielded a binding signal of 0.62 z-score. Work on CAAAAACCCCT yielded a binding signal of 2.09 z-score. AAGTGAACCCT gave a binding signal of -0.763 z-score. For AAAGGGATCCC, the binding signal was -0.268 z-score. Work on CGGAAATCCCT yielded a binding signal of 1.25 z-score. Work on GGAGGTACCCT yielded a binding signal of 0.0265 z-score. With CAGGGGACCCT the binding signal was 0.384 z-score. In the case of CAATGGTTCCT, the binding signal is reported as -0.883 z-score. Sequence CAGAGCACCCT has a binding signal of -0.75 z-score. In the case of CAAGTGGCCCT, the binding signal is reported as -0.801 z-score. Work on CAAGTCACCCC yielded a binding signal of -0.613 z-score.
